Rab9 prom act – activates the Rab9 promoter; AID 485297; hit rate 2.8% among 320,000; Huh7 Rab9 promoter-luciferase reporter, luminescence, 24 h; Potency, µM (series often up to 9.22 µM), for the others: top-dose activation, negative = inhibition, usual class: activators; note: % of control where 0% means no effect; nearly all actives have a fitted effect of over 60% in size
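Rab9 promoter-driven luciferase in stably transfected Huh7 cells; 1500 cells/well rested 2 h, exposed to compound in DMSO for 24 h at 37 °C, 5% CO2. Luminescence read 10 min after adding luciferase reagent at ambient temperature.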
ELG1 genotox – inducers of genotoxicity in HEK293T ELG1-luciferase cells; HEK293T ELG1-luciferase reporter, luminescence, 16 h; Potency, µM (doses to about 46 µM), for inactives: top-dose activity change, positive = activation, usual class: activators; hit rate 1.3% among 330,000; AID 504466; note: % of control where 0% means no effect; nearly all actives have a fitted effect of over 60% in size
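Genotoxic stress is detected as increased luminescence from luciferase-tagged ELG1 in HEK293T cells, measured with ONE-Glo after a 16 hr treatment at 37 °C.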
FLuc counter – inhibits or activates purified firefly luciferase, miR-21 counter-screen; P08659; purified FLuc, Km substrates, luminescence inhibition; Potency, µM (top dose mostly 57.5 µM), for inactives: at the top dose activity change, negative = inhibition, usual class: inhibitors; hit rate 6.9% among 360,000;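 note: plate controls were vehicle for no effect and reference inhibitor for full effect; nearly all actives have a fitted effect of over 55% in size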
Target sequence (P08659 whole entry, looked up): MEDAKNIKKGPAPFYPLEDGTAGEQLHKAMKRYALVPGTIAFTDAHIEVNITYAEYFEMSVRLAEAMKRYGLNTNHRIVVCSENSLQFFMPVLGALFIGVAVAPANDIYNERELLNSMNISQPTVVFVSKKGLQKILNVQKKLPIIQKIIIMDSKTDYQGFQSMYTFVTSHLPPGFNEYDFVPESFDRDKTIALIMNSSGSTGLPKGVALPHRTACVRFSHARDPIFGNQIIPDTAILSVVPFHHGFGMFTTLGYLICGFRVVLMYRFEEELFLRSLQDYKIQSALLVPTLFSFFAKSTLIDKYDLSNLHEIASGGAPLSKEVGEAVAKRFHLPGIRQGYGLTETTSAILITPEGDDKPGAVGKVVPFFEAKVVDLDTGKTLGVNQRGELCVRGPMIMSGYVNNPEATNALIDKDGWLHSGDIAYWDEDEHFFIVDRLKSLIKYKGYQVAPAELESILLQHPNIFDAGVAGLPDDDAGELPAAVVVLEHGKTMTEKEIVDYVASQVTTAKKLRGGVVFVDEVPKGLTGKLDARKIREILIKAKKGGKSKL
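Purified P. pyralis luciferase (10nM final) with 10uM D-luciferin and 10uM ATP (Km levels) in 50mM Tris acetate pH 7.5, 10mM Mg acetate, 0.01% Tween-20, 0.05% BSA; qHTS 6-point titration, ~60 µM downward; luminescence read.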
SMN2 splice up – increases expression of the SMN2 splice variant. HEK293 SMN2-luciferase splicing reporter, luminescence, 30-36 h. Potency, µM (titrated, usually from 46.1 µM), without a hit: top-dose activity change, positive = activation, usual class: activators. hit rate 2.8% among 210,000; note: % of control where 0% means no effect; nearly all actives have a fitted effect of over 55% in size
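HEK293 cells carry an SMN2 minigene-luciferase reporter in which exon 7 inclusion puts luciferase in frame. Cells were seeded at 2000 cells/well, attached for 10-12 hours, then exposed to compounds for 30-36 hours at 37C before ONE-Glo luminescence.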
NPC1 promoter act – activators of NPC1 promoter | AID 485313 | Potency, µM (doses to about 9.22 µM), for inactives: top-dose activation, hits mostly activators | hit rate 2.4% among 320,000 | Huh7 NPC1 promoter luciferase reporter, 24 h; note: % of control where 0% means no effect; nearly all actives have a fitted effect of over 60% in size
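Compounds in DMSO were transferred onto Huh7 NPC1-luciferase reporter cells pre-incubated 2 h; after 24 h at 37 °C, Amplite reagent was dispensed and luminescence recorded 10 min later.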
ELG1 DNA repair – ELG1-dependent DNA repair inhibition. hit rate 2.3% among 330,000. HEK293T ELG1-luciferase reporter, luminescence, 16 h; DNA damage induced by 5-fluorouridine. AID 504467. Potency, µM (titrated, usually from 46.1 µM), inactives show at the highest dose activity change, negative = inhibition, most hits filed as inhibitors; note: % is set by controls: 0 for no effect and ±100 for the full control effect; nearly all actives have a fitted effect of over 55% in size
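HEK293T cells expressing luciferase-tagged ELG1 (2,000/well) received 5-Fluorouridine plus compound or DMSO for 16 hr at 37 °C. Luciferase was read by ONE-Glo luminescence after 30 min at room temperature.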
* = called active by the depositor; ? = inconclusive; . = no result given; [ ] = dose if it differs, or a comment. In the library only some 9.2% were active in any assay of this set; here they are far more common. Calls come from the whole dose curve; as a rule, active = well fitted curve in the direction sought with a large enough effect; inconclusive = small, poorly fitted or top-dose-only effect, or another doubt; inactive = no such curve, though single readings can be large; an effect the other way counts as inactive or inconclusive. Potency is the fitted concentration of half-maximal effect.

SMILES | Rab9 prom act | ELG1 genotox | FLuc counter | SMN2 splice up | NPC1 promoter act | ELG1 DNA repair
CCOC(=O)C1(CCCc2ccccc2)CCN(C2CCN(C(C)=O)CC2)CC1 | 1% | -6% | 1% | . | -2% | 1%
Cc1ccc2nc3sc(C(=O)Nc4ccc(N5CCOCC5)cc4)c(N)c3cc2c1 | 10% | -6% | -19% | -21% | -5% | -13%
CC(C)CC1NC(=O)N(CC(=O)c2ccc3c(c2)OCCO3)C1=O (configuration not stated) | 1.1µM* | ? | 11µM* | 13µM* | 2.8µM* | ?
CCOC(=O)c1sc(NC(=O)Cc2ccc(F)cc2)nc1C | 2% | 3% | ? | -27% | 1% | ?
COc1ccc(C2Nc3ccccc3C(=O)N2c2ccccc2)cc1Cn1cc([N+](=O)[O-])cn1 (configuration not stated) | -4% | -4% | -3% | 3% | 2% | ?
COc1ccc(Br)cc1C(=O)Nc1ccc(O)cc1 | 2% | 15% | ? | 28µM* | 7% | 27%
Cc1onc(-c2c(F)cccc2Cl)c1C(=O)OCc1nnc(-c2ccccc2)o1 | 1% | -2% | . | . | 0% | -16%
Fc1ccc(COc2ccc(-c3nnco3)cc2)c(Cl)c1 | ? | 25% | ? | . | 25% | ?
C=CCn1c(NC(=O)c2ccccc2)nc2ccccc21 | ? | 13% | 24µM* | . | ? | ?
CCCc1ccc2oc(C(=O)N(C)Cc3cnccn3)c(C)c2c1 | 1% | 12% | -5% | . | 2% | 0%
Cn1ccc(C(=O)Nc2ccc(Br)cc2Br)n1 | 3.2µM* | 4.6µM* | 3µM* | 5µM* | 3.5µM* | ?
Cc1cccc(Cn2c(SCc3ccc(C(=O)NCc4ccccc4)cc3)nc3cccnc32)c1 | . | . | 2% | . | . | .
COc1ccc2oc(-c3ccco3)cc(=O)c2c1 | 0.79µM* | ? | 12µM* | 11µM* | 2.5µM* | ?
O=C(Nc1nccs1)c1ccc[nH]c1=O | ? | 17% | ? | . | 28% | ?
CCOc1ccc2nc(NC(=O)C3CSC4(C)CCC(=O)N34)sc2c1 (configuration not stated) | 20% | 1% | 21µM* | . | 1% | 3%
C/C=C/c1ccc(OCC(=O)Nc2ccc(OC)c(OC)c2)c(OC)c1 | -4% | -8% | -7% | -16% | -8% | 16µM*
Cc1cccc(CCNC(=O)c2cc3c(=O)[nH]c4ccc(C)cc4c3s2)c1 | . | . | -10% | -8% | . | .
CC(=O)OCC(OC(C)=O)C(OC(C)=O)C(OC(C)=O)C(=O)Nc1cccc(C)c1 (configuration not stated) | -2% | 0% | -2% | . | -5% | -2%
O=C(Nc1ccc2c(c1)CCC2)C1COc2ccccc2O1 (configuration not stated) | 2.5µM* | 21µM* | 19µM* | 16µM* | 4µM* | ?
c1ccc(CSc2ncnc3c2cnn3-c2ccccc2)cc1 | ? | ? | 12µM* | 22µM* | ? | ?
CN1CCc2c(sc3c2C(=O)NC(c2ccc(C(C)(C)C)cc2)N3)C1 (configuration not stated) | . | . | ? | 6% | . | .
Cc1cccc(N=C2NC(=O)/C(=C/c3cccn3C)S2)c1 | 14% | 16% | 12µM* | . | 10% | -1%
Cc1ccnc(N2CCC(C(=O)Nc3cccc(C(F)(F)F)c3)CC2)n1 | 10% | 3% | -2% | -37% | 5% | 16µM*
OCC1OC(n2cnc3c(Cl)ncnc32)C(O)C1O (configuration not stated) | . | . | . | -4% | . | .
Cc1nn2cc(-c3cccc(Cl)c3)cnc2c1Cl | ? | 18% | -20% | 13µM* | -12% | ?
SMILES | Rab9 prom act | ELG1 genotox | FLuc counter | SMN2 splice up | NPC1 promoter act | ELG1 DNA repair
COc1ccc(CCN2C(=O)c3ccccc3NC2c2cc(Cl)c(O)c(OC)c2)cc1 (configuration not stated) | -17% | -6% | -19% | . | -34% | 7.3µM*
Cc1cc(=O)[nH]c2nnc(SCc3ccc(Cl)cc3)n12 | . | . | -11% | . | . | .
COc1cc(Cl)cc(/C=C/c2ccc3cccc(O)c3n2)c1OC | ? | 13% | ? | . | ? | 3%
Cc1cc(C)n(-c2nnc(SCC(=O)NC3CCCC3)c3ccccc23)n1 | -4% | -8% | -11% | -40% | -3% | 16µM*
Cc1ccc(-n2c(C)cc(/C=N/NC(=O)c3ccncc3)c2C)cc1 | 4% | ? | 5.4µM* | -27% | 1% | 2%
Cc1ccc2oc(C(=O)N(C)Cc3ccon3)c(C)c2c1 | 3.5µM* | 9.2µM* | 11µM* | . | 3.2µM* | ?
COc1ccc(-c2nc3scc(CCNS(=O)(=O)c4ccc5c(c4)OCCO5)n3n2)cc1 | . | . | -18% | . | . | .
O=C1COc2ccc(C(=O)C[n+]3cccc(O)c3)cc2N1 | 1% | 0% | -1% | . | 1% | 10%
C=CCN1C(=O)C(=O)N(Cc2nc3ccccc3s2)C1=O | 21% | ? | 8.5µM* | . | -31% | ?
Cc1csc(NC(=O)c2cc(C)on2)n1 | 2.2µM* | ? | 11µM* | . | 2.2µM* | ?
CCOC(=O)NC(=O)CSc1nc(-c2ccc(C)c(C)c2)cn1-c1ccccc1 | 2.2µM* | ? | 17µM* | -18% | ? | ?
COc1cc(/C=C2\CCC(C3CCCC3)C2=O)cc(OC)c1OC (configuration not stated) | 14% | 3% | ? | . | 3% | ?
Cc1cc(OCC(=O)N2CCN(c3ccccc3)CC2)c2c(C)c(C)c(=O)oc2c1 | 4% | 7%[9.26 µM] | 2% | . | -8% | ?
CCCOc1cccc(-c2nc3ccccc3c(=O)o2)c1 | 26% | ? | 8.5µM* | . | 8% | ?
COc1ccc(N2CCN(C(CNC(=O)CC(C)(C)C)c3ccc4c(c3)OCO4)CC2)cc1 (configuration not stated) | -3% | -4% | 2% | . | -2% | -8%
CC(C)(C)N(Cc1ccccc1)C(=O)CN1C(=O)c2ccccc2S1(=O)=O | . | -1% | . | . | . | -3%
Cc1cc(OCc2nc(-c3cccnc3)no2)c(C)cc1Br | 12% | 13% | 6% | -3% | 11% | 1%
COc1cc2c(cc1OC)CN(C(=O)C1CCCN1S(=O)(=O)c1ccc(F)cc1)CC2 (configuration not stated) | 4% | -5% | 4% | . | -2% | ?
Nc1cc(C(=O)O)c(N)c2c1C(=O)c1ccccc1C2=O | 0% | 0% | 19µM* | . | 1% | ?
